Compound activity (PubChem)
Rab9 promoter act = activators of Rab9 promoter; Potency, µM (highest dose often 9.22 µM), without a hit: at the top dose activation, negative = inhibition, usual class: activators; 320,000 tested, 2.8% active; Huh7 Rab9 promoter-luciferase reporter, luminescence, 24 h; note: % of control where 0% means no effect; nearly all actives have a fitted effect of over 60% in size
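Huh7 reporter line, Rab9 promoter upstream of luciferase. Compound exposure 24 h at 37 °C in reduced-serum medium with 10% FBS. Read-out: luminescence.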
Luc counter = blocks Kinase-Glo luciferase, a counter-screen artifact | AID 1379 | Potency, µM (series often up to 38.3 µM), without a hit: at the top dose activity change, negative = inhibition, most hits filed as inhibitors | Kinase-Glo luciferase, ATP luminescence, 8 min | 200,000 tested, 0.28% active; note: % is set by controls: 0 for no effect and ±100 for the full control effect; nearly all actives have a fitted effect of over 60% in size
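Recombinant Kinase-Glo luciferase, 10 uM ATP (linear range), luciferin; imidazole pH 7.2 / KCl / MgCl2 / Tween / BSA buffer; 8 min RT; luminescence.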
FLuc modulator = counter-screen for miR-21 project: firefly luciferase inhibitors or activators | purified FLuc, Km substrates, luminescence inhibition | Potency, µM (top dose mostly 57.5 µM), without a hit: at the highest dose activity change, negative = inhibition, usual class: inhibitors | 360,000 tested, 6.9% active | AID 588342;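 note: plate controls were vehicle for no effect and reference inhibitor for full effect; nearly all actives have a fitted effect of over 55% in size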
Target sequence (P08659 whole entry, looked up): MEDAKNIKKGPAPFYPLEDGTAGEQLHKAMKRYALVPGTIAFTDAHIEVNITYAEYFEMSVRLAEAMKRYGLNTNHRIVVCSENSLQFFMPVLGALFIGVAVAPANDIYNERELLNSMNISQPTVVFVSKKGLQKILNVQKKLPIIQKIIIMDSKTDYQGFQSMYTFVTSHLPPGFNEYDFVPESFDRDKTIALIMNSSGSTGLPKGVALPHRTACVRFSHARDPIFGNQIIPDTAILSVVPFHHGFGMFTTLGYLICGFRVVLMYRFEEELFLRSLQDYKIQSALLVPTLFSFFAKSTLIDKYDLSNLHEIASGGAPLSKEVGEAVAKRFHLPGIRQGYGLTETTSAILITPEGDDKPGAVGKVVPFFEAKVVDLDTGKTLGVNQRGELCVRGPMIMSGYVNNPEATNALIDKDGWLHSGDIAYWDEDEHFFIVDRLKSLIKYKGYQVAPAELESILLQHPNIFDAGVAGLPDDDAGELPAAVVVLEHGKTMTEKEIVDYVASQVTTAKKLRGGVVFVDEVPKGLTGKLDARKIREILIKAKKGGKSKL
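Biochemical qHTS of compounds, final roughly 60 µM downward over six points, against 10 nM purified firefly luciferase using Km concentrations of substrates (10 uM D-luciferin, 10 uM ATP) in Tris acetate pH 7.5 buffer; luminescence output.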
NPC1 promoter act = activators of NPC1 promoter. Huh7 NPC1 promoter luciferase reporter, 24 h. Potency, µM (doses to about 9.22 µM), inactives show at the top dose activation, hits mostly activators. 320,000 tested, 2.4% active; note: % of control where 0% means no effect; nearly all actives have a fitted effect of over 60% in size
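Luminescence read-out of NPC1 promoter-driven luciferase in stably transfected Huh7 cells; compounds delivered in DMSO and left 24 h at 37C, 5% CO2, qHTS titration format.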
ELG1 genotox = induces genotoxicity in HEK293T cells with luciferase-tagged ELG1; Potency, µM (highest dose often 46 µM), inactives show at the top dose activity change, positive = activation, usual class: activators; HEK293T ELG1-luciferase reporter, luminescence, 16 h; 330,000 tested, 1.3% active; note: % of control where 0% means no effect; nearly all actives have a fitted effect of over 60% in size
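Step 1: seed 2,000 HEK293T ELG1-luciferase cells per well. Step 2: add compound or DMSO, incubate 16 hr at 37 °C. Step 3: ONE-Glo, 30 min at room temperature, read luminescence.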
SMN2 splice up = enhancers of SMN2 splice variant expression; 210,000 tested, 2.8% active; HEK293 SMN2-luciferase splicing reporter, luminescence, 30-36 h; Potency, µM (top dose mostly 46.1 µM), for the others: at the highest dose activity change, positive = activation, most hits filed as activators; AID 1458; note: % of control where 0% means no effect; nearly all actives have a fitted effect of over 55% in size
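HEK293 cells carry an SMN2 […]–luciferase reporter in which exon 7 inclusion puts luciferase in frame. Cells were plated 10-12 h before compound addition, then incubated 30-36 h at 37C. ONE-Glo luminescence was read; sodium butyrate at 4.5 mM final served as control.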
Numbers without * were called inactive; [ ] = dose if it differs, or a comment. Shown are actives, neighbours in structure and some others; about 7.5% of the full set was active somewhere. Calls come from the whole dose curve; as a rule, active = well fitted curve in the direction sought with a large enough effect; inconclusive = small, poorly fitted or top-dose-only effect, or another doubt; inactive = no such curve, though single readings can be large; an effect the other way counts as inactive or inconclusive. Potency is the fitted concentration of half-maximal effect.

Screening COc1ccc(C(=O)O/N=C(\C)c2ccccc2)cc1 returned Rab9 promoter act 2.4%, Luc counter 12.6µM*, FLuc modulator 0.675µM*, NPC1 promoter act 4.3%, ELG1 genotox 1.8% and SMN2 splice up -3.2%.
`Cc1ccc(S(=O)(=O)n2nc(-c3ccccc3)nc2NCc2ccccc2Cl)cc1` gave FLuc modulator 3.1% and SMN2 splice up 2.4%.
CCn1c(=O)cc(SCC(=O)NCc2ccc(F)cc2Cl)c2ccccc21 was read as FLuc modulator -19.2% and SMN2 splice up 1.7%.
`O=C(Nc1ccccc1F)Nc1ccc([N+](=O)[O-])cc1Cl` gave Rab9 promoter act 3.98µM*, FLuc modulator inconclusive, NPC1 promoter act inconclusive and ELG1 genotox 4.1%.
For O/N=C/c1ccc(OCC(O)COc2ccc(/C=N/O)cc2)cc1 the results were Rab9 promoter act 1.7%, Luc counter -2.6%, FLuc modulator 15.1µM*, NPC1 promoter act 1.1%, ELG1 genotox -0.6% and SMN2 splice up -9.0%.
O=C(Nc1ccc(Br)cc1)c1ccco1 was read as Rab9 promoter act 3.16µM*, Luc counter -3.7%, FLuc modulator 13.5µM*, NPC1 promoter act inconclusive, ELG1 genotox 7.08µM* and SMN2 splice up 11.2µM*.
`O=C1c2cccc3c(O)ccc(c23)C(=O)N1c1ccc(Cl)cc1` gave Rab9 promoter act 0.794µM*, FLuc modulator 16.9µM*, NPC1 promoter act 3.55µM* and ELG1 genotox 5.6%.
For CCc1ccccc1NC(=O)C(=O)NCC(c1cccnc1)N1CCN(c2ccccc2F)CC1 (stereo not given) the results were FLuc modulator -7.6%.
Screening CC(=O)Nc1ccc(/C=C/c2ccc3c([N+](=O)[O-])cccc3n2)cc1 returned Rab9 promoter act 1.12µM*, Luc counter -1.0%, FLuc modulator inconclusive, NPC1 promoter act inconclusive, ELG1 genotox inconclusive and SMN2 splice up inconclusive.
CC(=O)Nc1ccc(N2C(=O)c3cccc4c(O)ccc(c34)C2=O)cc1 was read as Rab9 promoter act 1.2%, FLuc modulator inconclusive, NPC1 promoter act -0.3% and ELG1 genotox -0.5%.
For Cc1cc(NS(=O)(=O)c2ccc(NS(=O)(=O)c3ccc(Br)cc3)cc2)no1 the results were Rab9 promoter act -2.9%, FLuc modulator 0.5%, NPC1 promoter act -3.0% and ELG1 genotox 1.4%.
For COc1ccc(C(=O)N/N=C/c2cc3ccccc3[nH]c2=S)cc1 the results were Rab9 promoter act 9.0%, Luc counter -5.9%, FLuc modulator inconclusive, NPC1 promoter act 3.6%, ELG1 genotox 0.4% and SMN2 splice up -17.4%.
`CC1CN(C(=O)CSc2nc(-c3ccc(F)cc3)cs2)CC(C)O1` (stereo not given) gave Rab9 promoter act -0.1%, Luc counter 0.6%, FLuc modulator -3.0%, NPC1 promoter act -0.9%, ELG1 genotox -1.8% and SMN2 splice up -46.4%.
`Cc1cccc2sc(N(Cc3cccnc3)C(=O)C3COc4ccccc4O3)nc12` (stereo not given) gave FLuc modulator -6.3%.
O[C@@H](c1cc(-c2ccc(Cl)cc2)nc2ccccc12)C1CCCCN1 (stereo not given in full) was read as Luc counter -2.4%[7.66 µM] and SMN2 splice up 0.7%[9.22 µM].
Screening Fc1ccc(-c2cc3nc4c(c(N5CCOCC5)n3n2)CCCC4)cc1 returned Rab9 promoter act -2.1%, Luc counter 7.3%, FLuc modulator 21.3µM*, NPC1 promoter act -1.6%, ELG1 genotox -2.5% and SMN2 splice up -15.7%.
For COc1ccc(-c2c(-c3ccc4c(c3)OCO4)noc2C)cn1 the results were Rab9 promoter act -7.1%, FLuc modulator 21.3µM*, NPC1 promoter act -2.0% and ELG1 genotox 7.9%.
COc1ccc(Nc2nc3ccccc3n3c(N)nnc23)cc1 was read as FLuc modulator 9.53µM* and SMN2 splice up 15.9%.
Screening Cc1c(C(N)=O)sc2nc(-c3ccccc3)cn12 returned Rab9 promoter act inconclusive, Luc counter -0.5%, FLuc modulator 19µM*, NPC1 promoter act inconclusive, ELG1 genotox inconclusive and SMN2 splice up 29.9%.
NC(=O)COC(=O)c1ccc2noc(-c3ccccc3)c2c1 was read as Rab9 promoter act 29.2%, FLuc modulator -8.7%, NPC1 promoter act 3.98µM* and ELG1 genotox 13.5%.
Screening Cc1ccc(CN=C2Nc3ccccc3CS2)cc1 returned Rab9 promoter act 0.447µM*, Luc counter -11.2%, FLuc modulator 0.601µM*, NPC1 promoter act 0.501µM*, ELG1 genotox 2.59µM* and SMN2 splice up 7.94µM*.
`COc1ccc(NC(=O)C2=CCN(S(=O)(=O)c3ccccc3)CC2)cc1OC` gave Rab9 promoter act -0.4%, FLuc modulator -4.7%, NPC1 promoter act 0.5% and ELG1 genotox 0.0%.
For Cc1nnc(NC(=O)c2ccc(Br)cc2)s1 the results were Rab9 promoter act 3.16µM*, Luc counter -4.9%, FLuc modulator 2.69µM*, NPC1 promoter act inconclusive, ELG1 genotox inconclusive and SMN2 splice up inconclusive.
Screening O=C(Nc1ccc(-c2ccccc2)cc1)c1ccco1 returned Rab9 promoter act 0.5%, Luc counter 1.3%, FLuc modulator 4.0%, NPC1 promoter act -4.0%, ELG1 genotox 8.5% and SMN2 splice up -4.1%.
Screening CCc1ccc(-c2nc(NC(=S)NC(=O)c3cccs3)sc2C)cc1 returned Rab9 promoter act 0.8%, Luc counter 2.7%, FLuc modulator 2.5%, NPC1 promoter act 2.9%, ELG1 genotox 2.7% and SMN2 splice up 16.1%.
CCOc1ccccc1NC(=O)Nc1cccc(NC(C)=O)c1 was read as Rab9 promoter act -5.1%, FLuc modulator -14.6%, NPC1 promoter act 0.2% and ELG1 genotox -1.2%.
CC(C)CNC(=S)N1CCN(c2nc(-c3ccc(Cl)cc3)cs2)CC1 was read as Rab9 promoter act -0.7%, FLuc modulator -2.6%, NPC1 promoter act -8.6% and ELG1 genotox -6.8%.
For Cc1cccnc1Nc1nc(-c2ccccn2)cs1 the results were Rab9 promoter act -0.6%, Luc counter -6.6%, FLuc modulator inconclusive, NPC1 promoter act inconclusive and ELG1 genotox 5.8µM*.
Cc1ccc(C(=O)N/N=C/c2cc(Br)ccc2O)cn1 was read as Rab9 promoter act -35.2%, FLuc modulator 13.5µM*, NPC1 promoter act -29.3% and ELG1 genotox 11.4%.
